# Reference: PubChem BioAssay
# The list shows a part of the results. The source made the active and inactive calls.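 The calls were made as follows, unless noted: active = mean inhibition above about 50% in the one-dose retest (limit read from the data); inactive = the rest.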
# How the values were obtained:
# [1] = target: Sentrin-specific protease 8 (Homo sapiens) (UniProt Q96LD8); assay: SENP8 protease inhibitors, retest, confirmation, biochemical, luminescence, single concentration (AID 488912;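 active = mean inhibition across replicates above about 50%, limit read from the data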); details: Recombinant SENP8, Z-RLRGG-aminoluciferin luminescence, 60 min; at 12.5 µM; stronger effect = higher value
# Sequence of Sentrin-specific protease 8 (Homo sapiens) (Q96LD8 whole entry, looked up): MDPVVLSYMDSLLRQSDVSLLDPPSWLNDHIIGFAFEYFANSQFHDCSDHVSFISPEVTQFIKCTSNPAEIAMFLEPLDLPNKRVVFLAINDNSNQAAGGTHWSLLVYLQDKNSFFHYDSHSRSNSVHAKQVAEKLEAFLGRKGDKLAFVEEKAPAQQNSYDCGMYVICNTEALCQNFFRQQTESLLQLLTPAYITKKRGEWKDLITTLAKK
# [2] = target: Sentrin-specific protease 6 (Homo sapiens) (UniProt Q9GZR1); assay: SENP6 protease inhibitors, confirmation, biochemical, luminescence, single concentration (AID 488915); details: recombinant SENP6, Z-RLRGG-aminoluciferin luminescence; at 12.5 µM; stronger effect = higher value
# Sequence of Sentrin-specific protease 6 (Homo sapiens) (Q9GZR1 628-1112 limits assumed): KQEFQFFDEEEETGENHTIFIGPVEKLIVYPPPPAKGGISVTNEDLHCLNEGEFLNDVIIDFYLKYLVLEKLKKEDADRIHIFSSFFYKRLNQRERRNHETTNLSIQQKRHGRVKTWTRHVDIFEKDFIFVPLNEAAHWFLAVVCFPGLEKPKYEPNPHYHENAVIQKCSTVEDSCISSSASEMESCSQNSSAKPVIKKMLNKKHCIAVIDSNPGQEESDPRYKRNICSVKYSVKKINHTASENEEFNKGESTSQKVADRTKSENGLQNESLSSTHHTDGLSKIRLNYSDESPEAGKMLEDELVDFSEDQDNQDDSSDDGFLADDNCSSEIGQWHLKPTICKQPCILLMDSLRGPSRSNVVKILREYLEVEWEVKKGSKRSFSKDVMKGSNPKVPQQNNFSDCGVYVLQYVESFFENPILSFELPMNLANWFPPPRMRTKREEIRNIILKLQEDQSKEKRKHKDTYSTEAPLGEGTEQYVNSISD
# [3] = target: Sentrin-specific protease 7 (Homo sapiens) (UniProt Q9BQF6); assay: SENP7 protease inhibitors, retest, confirmation, biochemical, luminescence, single concentration (AID 488917); details: recombinant SENP7, Z-RLRGG-aminoluciferin luminescence, 40 min; at 12.5 µM; stronger effect = higher value
# Sequence of Sentrin-specific protease 7 (Homo sapiens) (Q9BQF6 706-1050 limits assumed): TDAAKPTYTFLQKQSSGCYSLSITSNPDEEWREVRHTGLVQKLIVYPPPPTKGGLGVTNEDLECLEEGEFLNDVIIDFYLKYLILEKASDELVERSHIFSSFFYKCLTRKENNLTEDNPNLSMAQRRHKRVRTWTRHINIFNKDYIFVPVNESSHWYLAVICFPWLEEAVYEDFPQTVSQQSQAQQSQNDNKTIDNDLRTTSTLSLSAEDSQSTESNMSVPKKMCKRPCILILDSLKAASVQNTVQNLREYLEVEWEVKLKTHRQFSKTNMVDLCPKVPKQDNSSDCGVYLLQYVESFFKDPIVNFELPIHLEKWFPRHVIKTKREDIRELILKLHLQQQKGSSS
# [4] = target: Caspase-3 (Homo sapiens) (UniProt P42574); assay: caspase-3 protease inhibitors, confirmation, selectivity assay for SENP inhibitor project, biochemical, single concentration (AID 488918;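 active = mean inhibition above about 50%, limit read from the data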;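 also: plate controls were enzyme with DMSO for no effect and wells without caspase-3 for full effect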); details: purified caspase-3, Z-DEVD-aminoluciferin luminescence, 60 min; at 12.5 µM; stronger effect = higher value
# Sequence of Caspase-3 (Homo sapiens) (P42574 28-227 limits assumed): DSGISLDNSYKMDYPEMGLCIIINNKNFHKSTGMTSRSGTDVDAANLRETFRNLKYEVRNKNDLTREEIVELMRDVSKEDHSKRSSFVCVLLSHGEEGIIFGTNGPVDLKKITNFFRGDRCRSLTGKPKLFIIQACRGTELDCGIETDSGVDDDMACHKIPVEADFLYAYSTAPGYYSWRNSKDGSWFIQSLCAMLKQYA
# [5] = luciferase luminescence interference by compounds, confirmation, artefact control for SENP inhibitor project, biochemical, single concentration, SENP8 reaction pre-completed (AID 488919;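 active = mean inhibition above about 50% when retested at one dose, limit read from the data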;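 also: plate controls were DMSO wells with completed reaction for no effect and substrate without enzyme for full effect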); details: Pre-incubated SENP8/Z-RLRGG-aminoluciferin, at 12.5 µM, stronger effect = higher value
# [6] = activators of apoptotic CHOP UPR arm, confirmation, cell-based, CHO-CHOP luciferase reporter, single concentration (AID 463112; in the data active = activation above about 33%;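 also: 0% = DMSO wells and 100% = tunicamycin 10 µg/mL wells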); details: CHO-CHOP cells, CHOP-luciferase reporter luminescence; at 10 µM; stronger effect = higher value; percent of tunicamycin response, DMSO as zero
# [7] = HIF-2a reporter inhibitor retest, confirmation, luminescence, 786-0 RCC cells (AID 651580;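 active = mean inhibition across four replicates of at least 40 percent at the single tested concentration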); details: HIF-2a luciferase reporter luminescence, overnight, at 18.8 µM, stronger effect = higher value
# [8] = HIF-1a luciferase reporter signal reduction – MiaPaCa-2 cells, single concentration, counter-screen for HIF-2a inhibitor project, confirmation (AID 651589;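 active = mean inhibition of the reporter signal across four replicates at the single tested dose of 50% or more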); details: MiaPaCa-2 HIF-1a luciferase reporter, desferoxamine, overnight; at 18.8 µM; stronger effect = higher value
# [9] = inhibition of Brca1/Bard1 split-luciferase complementation, confirmation, counter-screen for Mdm2/MdmX interaction inhibitor project, luminescence, single concentration (AID 504668; call rule not given here); details: Brca1/Bard1 bimolecular luciferase complementation counterscreen, at 8 µM, stronger effect = higher value
# [10] = inhibitors of PAF-induced NF-kB signaling, retest, confirmation, cell-based, GFP fluorescence, single concentration (AID 602472; in the data active = inhibition above about 40%;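 also: stimulus PAF is a Pseudomonas aeruginosa filtrate and not platelet activating factor; plate controls were DMSO wells with stimulus for no effect and unstimulated DMSO wells for full effect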); details: KKLEB CF airway cells, overnight, at 5 µM, stronger effect = higher value
# [11] = target: Tumor necrosis factor receptor superfamily member 10B (Homo sapiens) (UniProt O14763); assay: caspase-8 TRAIL sensitization, hit retest, confirmation, cell-based, NB7+caspase-8, with/without TRAIL, luminescence panel (AID 651596; in the data active = activity above about 50%); details: NB7 neuroblastoma + caspase-8, TRAIL sensitization, luminescence viability, with TRAIL, mean of runs, at 10 µM, stronger effect = higher value
# Sequence of Tumor necrosis factor receptor superfamily member 10B (Homo sapiens) (O14763 whole entry, looked up): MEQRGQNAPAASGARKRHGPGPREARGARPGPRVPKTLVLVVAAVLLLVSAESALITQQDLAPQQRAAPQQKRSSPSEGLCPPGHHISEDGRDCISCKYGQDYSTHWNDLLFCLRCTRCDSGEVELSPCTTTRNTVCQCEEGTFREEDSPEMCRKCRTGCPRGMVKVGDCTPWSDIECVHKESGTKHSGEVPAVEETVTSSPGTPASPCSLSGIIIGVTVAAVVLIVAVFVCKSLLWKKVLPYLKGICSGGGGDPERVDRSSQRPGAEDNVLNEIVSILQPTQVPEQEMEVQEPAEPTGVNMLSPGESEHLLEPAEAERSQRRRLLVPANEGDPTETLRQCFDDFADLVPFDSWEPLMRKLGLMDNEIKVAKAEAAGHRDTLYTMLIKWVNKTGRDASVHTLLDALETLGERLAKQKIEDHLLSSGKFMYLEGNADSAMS
# [12] = as above; details: NB7 neuroblastoma + caspase-8, without TRAIL, luminescence viability, without TRAIL, mean of runs, at 10 µM
compound,measurement,setting,value
O=C1/C(=C/c2cccs2)CCC1C1CCCC1 (configuration not stated),inhibition,[1],50.9% (active)
same,inhibition,[2],52.1% (active)
same,inhibition,[3],50.7% (active)
same,inhibition,[4],60.9% (active)
same,inhibition,[5],36.6% (inactive)
CC1=NN(C(N)=S)C(=O)C1N=Nc1cc(Cl)ccc1Cl (configuration not stated),inhibition,[1],-5.4% (inactive)
same,inhibition,[2],-1.7% (inactive)
same,inhibition,[3],1.9% (inactive)
same,inhibition,[4],-1.2% (inactive)
same,inhibition,[5],1.2% (inactive)
COc1ccc(C(=O)COC(=O)c2ccc([N+](=O)[O-])s2)cc1OC,inhibition,[1],4.2% (inactive)
same,inhibition,[2],46.8% (inactive)
same,inhibition,[3],7.5% (inactive)
same,inhibition,[4],14.1% (inactive)
same,inhibition,[5],6.4% (inactive)
Cc1cc(C(=O)N/N=C/c2ccc(N3CCOCC3)cc2)c(C)o1,inhibition,[1],86.9% (active)
same,inhibition,[2],86.6% (active)
same,inhibition,[3],98.6% (active)
same,inhibition,[4],95.4% (active)
same,inhibition,[5],49.9% (inactive)
Nc1ccc(-c2nnc(-c3ccc(-c4ccccc4)cc3)o2)cc1,inhibition,[1],11.8% (inactive)
same,inhibition,[2],10.8% (inactive)
same,inhibition,[3],32.4% (inactive)
same,inhibition,[4],6.5% (inactive)
same,inhibition,[5],-0.8% (inactive)
CCOC(=O)c1cnc2[nH]c3ccccc3n2c1=O,inhibition,[1],30.1% (inactive)
same,inhibition,[2],79% (active)
same,inhibition,[3],96.4% (active)
same,inhibition,[4],94.2% (active)
same,inhibition,[5],65.2% (active)
CC1=CC(C)(C)Nc2ccc(OC(=O)CN3C(=O)C4CCCCC4C3=O)cc21 (configuration not stated),activation,[6],68% (active)
same,inhibition,[7],86.9% (active)
same,inhibition,[8],86.2% (active)
O=C(CCl)Nc1cccc(CP(=O)(c2ccccc2)c2ccccc2)c1,activation,[6],34% (active)
same,inhibition,[9],27.6% (active)
same,inhibition,[10],-20.6% (inactive)
same,inhibition,[7],22.9% (inactive)
same,inhibition,[8],51.3% (active)
COc1cc(C#Cc2ccc3cc(CCCO)oc(=O)c3c2)cc(OC)c1,inhibition,[1],56.9% (active)
same,inhibition,[2],72.2% (active)
same,inhibition,[3],86.6% (active)
same,inhibition,[4],42.7% (inactive)
same,inhibition,[5],15.2% (inactive)
Cc1cccc(-n2ncc(Cl)c(Cl)c2=O)c1,activation,[6],29.5% (inactive)
same,inhibition,[7],26.4% (inactive)
same,inhibition,[8],101% (active)
same,activity,[11],99.6%
same,activity,[12],99.7%
Cc1nn2cc(-c3ccc(Cl)cc3)cnc2c1Br,inhibition,[1],17.8% (inactive)
same,inhibition,[2],15.7% (inactive)
same,inhibition,[3],30.8% (inactive)
same,inhibition,[4],28.5% (inactive)
same,inhibition,[5],9% (inactive)
Oc1ccc(Br)cc1C=Nc1ccc2[nH]ncc2c1,inhibition,[1],5.1% (inactive)
same,inhibition,[2],2.1% (inactive)
same,inhibition,[3],-2.2% (inactive)
same,inhibition,[4],-0.8% (inactive)
same,inhibition,[5],-3.9% (inactive)
CCOC(=O)c1c(NC(=O)CCl)sc(C(=O)N(CC)CC)c1C,activation,[6],27% (inactive)
same,activity,[11],95.3%
same,activity,[12],93.8%
O=C(c1cnn2ccccc12)N1CCc2ccccc21,inhibition,[1],36.7% (inactive)
same,inhibition,[2],39.6% (inactive)
same,inhibition,[3],78.5% (active)
same,inhibition,[4],74% (active)
same,inhibition,[5],61.4% (active)
Cc1ccccc1Nc1nc(-c2cccnc2)cs1,inhibition,[1],70.3% (active)
same,inhibition,[2],66.9% (active)
same,inhibition,[3],86.9% (active)
same,inhibition,[4],52.8% (active)
same,inhibition,[5],69.4% (active)
COc1ccccc1-c1nnc(-c2ccc(F)cc2)o1,inhibition,[1],33.8% (inactive)
same,inhibition,[2],38.6% (inactive)
same,inhibition,[3],73.8% (active)
same,inhibition,[4],66.2% (active)
same,inhibition,[5],60.3% (active)
O=C1C(=O)N(CCCN2CCOCC2)C(c2ccc([N+](=O)[O-])cc2)/C1=C(\O)c1ccc2c(c1)OCCO2 (configuration not stated),inhibition,[1],-13.1% (inactive)
same,inhibition,[2],-8.9% (inactive)
same,inhibition,[3],-9% (inactive)
same,inhibition,[4],-4.4% (inactive)
same,inhibition,[5],-12.5% (inactive)
Cc1ccccc1C(=O)Nc1ccc(N2CCCCCC2)cc1,inhibition,[1],73.8% (active)
same,inhibition,[2],72.6% (active)
same,inhibition,[3],91.7% (active)
same,inhibition,[4],67.2% (active)
same,inhibition,[5],51.9% (active)
O=C(Nc1ccc(OC(F)(F)F)cc1)c1ccc2c(c1)no[n+]2[O-],activation,[6],24.4% (inactive)
same,activity,[11],90%
same,activity,[12],96.8%
O=[N+]([O-])c1ccc2nc(-c3ccccn3)[nH]c2c1,inhibition,[1],57.8% (active)
same,inhibition,[2],56% (active)
same,inhibition,[3],82.6% (active)
same,inhibition,[4],81.5% (active)
same,inhibition,[5],48.8% (inactive)
Cc1cccc(OC(=O)c2sc3ncn(C)c(=O)c3c2C)c1,inhibition,[1],1.1% (inactive)
same,inhibition,[2],0.1% (inactive)
same,inhibition,[3],17.1% (inactive)
same,inhibition,[4],14.4% (inactive)
same,inhibition,[5],-2.4% (inactive)
Cc1ccn2cc(-c3nonc3C)cc2c1,inhibition,[1],47.6% (inactive)
same,inhibition,[2],77% (active)
same,inhibition,[3],95.7% (active)
same,inhibition,[4],73.7% (active)
same,inhibition,[5],33% (inactive)
COc1ccc(C(=O)Nc2ccc3c(c2)OCO3)cc1OC,inhibition,[1],8.9% (inactive)
same,inhibition,[2],77.3% (active)
same,inhibition,[3],93.5% (active)
same,inhibition,[4],91.3% (active)
same,inhibition,[5],77.4% (active)
c1ccc2sc(NN=C3CCCC3)nc2c1,inhibition,[1],86.8% (active)
same,inhibition,[2],85.9% (active)
same,inhibition,[3],98.8% (active)
same,inhibition,[4],88% (active)
same,inhibition,[5],15.5% (inactive)
O=c1c2ccccc2ncn1/N=C/c1ccccc1,inhibition,[1],2.5% (inactive)
same,inhibition,[2],80.2% (active)
same,inhibition,[3],97% (active)
same,inhibition,[4],86.6% (active)
same,inhibition,[5],69% (active)
N=c1c2c3c(sc2nc2n1CCCCC2)CCCC3,inhibition,[1],10.9% (inactive)
same,inhibition,[2],8.4% (inactive)
same,inhibition,[3],10.6% (inactive)
same,inhibition,[4],11.1% (inactive)
same,inhibition,[5],11.6% (inactive)
O=C1C=CC(=O)N1c1ccc(N2CCCCC2)cc1,activation,[6],60.2% (active)
same,inhibition,[7],17.3% (inactive)
same,inhibition,[8],-4.26% (inactive)
